EWS-Fli inh: EWS/Fli-driven NR0B1 reporter inhibitors, primary screen, A673 cells, NR0B1 luciferase, luminescence, MLPCN library; viability-normalised; inhibition, % at 12.6 µM; AID 651661, 2012; 350,000 tested, 0.67% active;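 active = mean inhibition of at least 50% after viability correction, with every replicate also passing that limit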;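 note: firefly luciferase signal divided by Alamar Blue viability fluorescence both relative to DMSO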
TWEAK-Fn14 inh: inhibitors of TWEAK-Fn14 signaling, primary screen, luciferase reporter cells, uHTS; TWEAK-stimulated Fn14 reporter cells, luciferase luminescence, 8 h; inhibition, % at 10 µM; AID 1159606, 2016; 360,000 tested, 2% active; in the data active = inhibition above about 50%
PAX8 reporter: inhibitors of PAX8-driven TPO luciferase reporter, primary screen, RMG-I cells, single concentration; 360,000 tested, 1.2% active; SteadyGlo, 24 h; inhibition, % at 12.6 µM;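 active = mean replicate inhibition at least 60% with every replicate also reaching 60%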;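 note: luciferase light reporting Pax8 driven TPO promoter activity; plate controls were median of neutral control wells for no effect and mitoxantrone controls for full effect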
EBV LMP1 NFkB: EBV LMP1-driven NF-kappaB luciferase reporter inhibitors, primary screen, cell-based, luminescence, single point. inhibition, % at 12.5 µM. 350,000 tested, 0.69% active. LMP1-induced NF-kappaB luciferase reporter cells. AID 504558, 2011; in the data active = inhibition above about 41%;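 note: 0% = neutral control wells and 100% = reference inhibitor control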
TROY NFkB inh: inhibitors of TROY-driven NF-kB signaling, primary screen, Q293 LMP1-TROYcd cells, NF-kB luciferase, uHTS | Q293 LMP1-TROYcd NF-kB luciferase reporter, 4 h | inhibition, % at 10 µM | 360,000 tested, 0.98% active;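 active = compounds whose plate-normalised and pattern-corrected inhibition of the luciferase reporter signal at the single screening dose is 50% or more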
LGR2 inh: inhibitors of bursicon-induced LGR2 CRE-luciferase signal, primary screen, cell-based, HEK293, CRE-luciferase reporter, bursicon stimulation; inhibition, % at 9.99 µM; Drosophila bursicon receptor LGR2 (rickets); 380,000 tested, 0.35% active; AID 720647, 2013; bursicon-stimulated, 4 h;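 active = drop in luminescence signal, shown as inhibition above about 50% in the replicate tests, limit read from the data, passing the limit was not always enough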;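 note: agonist challenge used bursicon conditioned medium at about half maximal strength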
An asterisk follows results filed as active; . = no result shown. In the library only some 3.1% were active in any assay of this set; here they are far more common.

SMILES | EWS-Fli inh | TWEAK-Fn14 inh | PAX8 reporter | EBV LMP1 NFkB | TROY NFkB inh | LGR2 inh
COc1ccc(-c2cnc3c(c2)C(=O)N([C@H](C)CO)C[C@H](C)[C@H](CN(C)S(C)(=O)=O)O3)cc1 | -17 | . | . | . | . | -13
Cc1noc(C)c1NC(=O)Nc1ccc2c(c1)CC(=O)N([C@@H](C)CO)C[C@H](C)[C@H](CN(C)C(=O)Nc1ccc(F)cc1)O2 | 1 | . | -1 | . | . | -21
CC(C)CC#Cc1ccc2c(c1)O[C@@H](CN(C)C(=O)c1ccccc1F)[C@H](C)CN([C@@H](C)CO)S2(=O)=O | 26 | . | . | . | . | -6
COc1ccc(-c2cn[nH]c2-c2ccc(OC)cc2O)cc1 | -19 | 78* | -22 | 32 | 43 | 17
O=C(CCl)N(C/C=C/c1ccccc1)c1ccc2c(c1)OCCO2 | 45 | 60* | 84* | -10 | 23 | -31
CCn1c(C)cs/c1=N\S(=O)(=O)c1ccccc1 | 5 | 9 | -9 | -1 | -3 | 10
C[C@]12CC[C@H]3[C@@H](CCC4=CC(=O)CC[C@@]43C)[C@@H]1CC[C@@H]2C(=O)CO | 31 | -1 | 20 | 66* | 6 | .
C[C@@H]1CCCCO[C@H](CN(C)Cc2ccccc2)[C@H](C)CN([C@H](C)CO)C(=O)c2cc(NC(=O)NC3CCCCC3)ccc2O1 | 1 | . | 5 | . | . | 0
COc1ccccc1S(=O)(=O)N[C@H]1CC[C@H](CC(=O)N2CCOCC2)O[C@@H]1CO | 10 | . | 2 | . | . | 11
CC(C)(C)c1ccc(NC(=O)c2ccccc2)c([N+](=O)[O-])c1 | -14 | 30 | -224 | -75 | 58* | .
CC=Cc1ccc2n(c1=O)C[C@@H]1[C@@H](CO)[C@H](C(=O)NC3Cc4ccccc4C3)N(CC3CCCC3)[C@H]21 (mixture of isomers) | . | . | -18 | . | . | -7
CCCCCOC(=O)Cn1c(=O)oc2ccccc21 | -5 | 9 | 4 | 3 | -35 | .
Nc1ccc(N=Nc2ccccc2O)c(N)c1 | -72 | -11 | -164 | . | -33 | -122
CC(C)CC#Cc1ccc2c(c1)O[C@H](CN(C)S(=O)(=O)c1ccc(F)cc1)[C@@H](C)CN([C@@H](C)CO)S2(=O)=O | 19 | . | 101* | . | . | 26
CCCN1CCN(c2ncnc3scc(C4COc5ccccc5O4)c23)CC1 (stereo not drawn) | 2 | 0 | 7 | 5 | 2 | -4
O=C(c1cc2nc(-c3ccc(F)cc3)cc(C(F)(F)F)n2n1)N1CCCCC1c1cccnc1 (stereo not drawn) | 25 | 61* | 37 | 5 | 45 | 12
Cc1ccc(S(=O)(=O)N2CC(=O)Nc3ccccc32)c(C)c1NS(C)(=O)=O | -5 | -4 | -10 | 6 | 6 | 13
COc1ccc(-c2csc(NC(=O)c3c(C)noc3C)n2)cc1F | -7 | 20 | -48 | 15 | 77* | -9
CCC(=O)c1cc2c(C)cc(=O)oc2c(C)c1OC(=O)C(C)C | 1 | -28 | 72* | -3 | -26 | 4
COC(=O)c1c(NC(=S)Nc2ccc(CC(=O)O)cc2)sc(C)c1C | . | 88* | 3 | 4 | -12 | -1
CN(C)CCCN(C(=O)c1ccc(Cl)s1)c1nc2cc3c(cc2s1)OCO3 | 57* | -4 | -3 | -3 | -54 | 4
Cc1cccc(C)c1-n1nnnc1-c1nc2cc(Br)ccc2[nH]c1=O | 11 | 9 | -8 | . | -24 | 6
COC(=O)c1c(NC(=O)C2CC=CCC2C(=O)O)sc2c1CCCCC2 (stereo not drawn) | 15 | 96* | 2 | -2 | 2 | -1
C[C@H]1CN([C@@H](C)CO)S(=O)(=O)c2ccc(C3=CCCCC3)cc2O[C@@H]1CN(C)C(=O)Cc1cccnc1 | 18 | . | . | . | . | 16
Nc1ccccc1Nc1cccc(C(F)(F)F)c1 | 22 | 50* | -17 | 2 | 19 | 16
SMILES | EWS-Fli inh | TWEAK-Fn14 inh | PAX8 reporter | EBV LMP1 NFkB | TROY NFkB inh | LGR2 inh
CS(=O)(=O)c1ccccc1-c1nnc(NC(=O)c2ccc(S(=O)(=O)N3CCCC3)cc2)o1 | 3 | 4 | -13 | -1 | 70* | 0
O=C(c1ccc(S(=O)(=O)c2ccccc2Cl)c([N+](=O)[O-])c1)N1CCN(Cc2ccccc2)CC1 | 33 | 74* | 24 | 24 | 34 | 21
CN(CC(=O)Nc1ccc(Cl)c(C(F)(F)F)c1)C(=O)c1ccc(S(=O)(=O)N2CCOCC2)cc1 | 55* | 24 | 25 | -1 | 19 | -8
Cc1ccc2nsnc2c1NC(=O)c1sc2ccccc2c1Cl | . | 90* | -24 | -6 | 86* | 2
COc1ccc(C(Nc2ccccn2)c2oc(CO)cc(=O)c2O)cc1 (stereo not drawn) | -6 | 9 | -7 | 68* | 2 | 5
O=C(Nc1ccc(F)cc1F)c1cc2nc3c(c(C(F)(F)F)n2n1)CCCC3 | . | 73* | -177 | -15 | 68* | -28
N#C/C(=C\c1ccc(O)c(O)c1)C(=O)c1ccc(O)c(O)c1 | 25 | 63* | -5 | 2 | 16 | -1
Cc1[nH]c2ccccc2c1/C=N/Nc1nc2ccccc2[nH]1 | -43 | 95* | 3 | -26 | 57* | 100*
COc1ccc(-c2ccccc2[C@H]2[C@@H](CO)N(C(=O)C3CCOCC3)[C@H]2C#N)cc1 | 10 | . | 33 | . | . | 4
COc1ccc2c3c([nH]c2c1)[C@H](CO)N(C(=O)c1cccnc1)CC31CCN(C(=O)c2cccnc2)CC1 | -4 | . | -22 | . | . | -4
CN(C)CC(=O)N[C@@H]1CC[C@@H](CCNC(=O)C2CCCCC2)O[C@H]1CO | -6 | . | -16 | . | . | -1
O=C(CSc1nnnn1-c1ccccc1)Nc1nsc(-c2ccccc2)n1 | . | 7 | . | 10 | -1 | .
CCOC(=O)C1=C(COC(=O)COc2ccc(C#N)cc2)NC(=O)NC1C (stereo not drawn) | . | 90* | -2 | -1 | -1 | 8
COc1ccc(C2=Nn3c(nnc3-c3ccccc3F)SC2)cc1OCC1CC1 | 56* | 13 | 50 | 16 | 51* | -2
Cc1ccc(NC(=O)Cn2nc(C)c3ccccc3c2=O)cc1F | . | -15 | 2 | 44* | 2 | .
CCOC(=O)/C=C/C(=O)Nc1cccc([N+](=O)[O-])c1 | . | -20 | . | 11 | 3 | .
C[C@H]1CN([C@@H](C)CO)C(=O)Cc2cc(NC(=O)Nc3ccc(F)cc3)ccc2O[C@@H]1CN(C)C(=O)Nc1ccccc1 | -3 | . | -6 | . | . | -3
Cc1cc(C2=NNC(=NCCc3ccccc3)SC2)c(C)n1-c1c(C)n(C)n(-c2ccccc2)c1=O | 9 | 57* | -37 | 2 | -2 | 13

Assay outcomes deposited in PubChem by several laboratories.
